Hits are enriched below; roughly 3.8% of the tested compounds scored in any of these assays.
HepG2 viability: kills HepG2 cells in TGF-b inhibitor counter-screen. Potency, µM (doses to about 46.1 µM), for the others: at the top dose activity change, negative = cytotoxicity, hits mostly cytotoxic. actives 0.76% (n = 410,000). HepG2 CAGA-GFP viability, ATP luminescence, 18 h
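HepG2 CAGA-GFP cells (1000/well, DMEM with 1% FBS) received compound, then TGF-beta at 500 pg/mL final, and were incubated 18 hours at 37 degrees C. Viability was read by CellTiter-Glo luminescence. Media-only wells were set as complete cell-killing and DMSO as no toxicity.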
Nrf2 block: inhibitors of Nrf2 signaling. actives 2.1% (n = 360,000). Potency, µM (series often up to 46 µM), for the others: at the top dose activity change, negative = inhibition, actives largely listed as inhibitors. A549 ARE-Fluc reporter, luciferase luminescence, 18-24 h; further: on the % scale 0 is the no-effect control and ±100 the full control effect; nearly all actives have a fitted effect of over 60% in size
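In this cell-based qHTS, ARE-driven firefly luciferase in A549 cells reports Nrf2 activity; the luminescent signal after BugLite lysis is the measured value, with a prior CellTiter-Fluor read for cell health.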
ATXN2 expr inh: reduces ATXN2 reporter expression in HEK-293 cells; HEK-293 ATXN2-luciferase reporter, luminescence, 24 h; Potency, µM (top dose mostly 57 µM), for inactives: at the top dose activity change, negative = inhibition, actives largely listed as inhibitors; actives 0.72% (n = 360,000); further: on the % scale 0 is the no-effect control and ±100 the full control effect; nearly all actives have a fitted effect of over 55% in size
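qHTS (up to 57 uM final) was run with 24 h compound exposure of reporter cells at 37 °C. Each well was multiplexed: SteadyGlo luminescence measured ATXN2-luciferase expression after a fluorogenic Gly-Phe-AFC viability readout (25 uM final).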
ATXN viability: reduces viability in counter-screen for ATXN expression inhibitors; S2 cells (HEK-293 line with an ATXN2-luciferase reporter) viability, CellTiter-Fluor protease fluorescence, 24 h; actives 0.49% (n = 400,000); Potency, µM (top dose mostly 56.7 µM), usual class: cytotoxic; further: nearly all actives have a fitted effect of over 40% in size
A549 tox: kills or reduces viability of A549 cells in Nrf2 counter-screen. A549 ARE-Fluc cells, CellTiter-Fluor viability, 18-24 h. Potency, µM (titrated, usually from 46 µM), for the others: top-dose activity change, negative = cytotoxicity, hits mostly inhibitors. actives 0.16% (n = 390,000); further: on the % scale 0 is the no-effect control and ±100 the full control effect
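Cytotoxicity counterscreen: CellTiter-Fluor fluorescence was measured in A549 ARE_Fluc cells after 18-24 h of compound exposure in a concentration series. The subsequent BugLite luminescent read reports ARE-luciferase activity.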
TGFb SMAD3 inh: inhibitors of TGF-b signaling; HepG2 CAGA-GFP TGF-b/SMAD3 reporter, GFP fluorescence, 18 h; TGF-beta stimulated, 500 pg/mL final; Potency, µM (titrated, usually from 46.1 µM), for the others: at the top dose activity, negative = inhibition, hits mostly inhibitors; actives 1.2% (n = 410,000); AID 588855; further: on the % scale 0 is the no-effect control and ±100 the full control effect; nearly all actives have a fitted effect of over 65% in size
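Cell-based qHTS in HEPG2 carrying a CAGA-GFP Smad reporter; compounds added before 500 pg/mL final TGF-beta, 18 h incubation at 37 degrees C, GFP fluorescence quantified per cell by imaging cytometry.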
Active calls of the source: *; i = inactive; ? = inconclusive; nt = not tested or not shown; [ ] = dose if it differs, or a comment. The call rests on the fitted dose curve; in most records, active means well fitted curve in the direction sought with a large enough effect; inconclusive means small, poorly fitted or top-dose-only effect, or another doubt; inactive means no such curve, though single readings can be large; an effect the other way counts as inactive or inconclusive. Potency means the concentration at half of the fitted maximal effect.

SMILES	HepG2 viability	Nrf2 block	ATXN2 expr inh	ATXN viability	A549 tox	TGFb SMAD3 inh
CC(=O)Nc1nc2c(s1)CCc1ccccc1-2	1%	-5%	nt	?	-1%	-5%
COc1ccccc1Nc1ccc(NC(=O)c2cccc([N+](=O)[O-])c2C)cc1	-16%	10µM*	nt	?	-22%	?
COc1ccc(-c2cc(C3CCN(c4cc(Cl)nc(N)n4)CC3)[nH]n2)cc1	-30%	13µM*	?	?	?	?
COCCN=C1N[C@@H](c2ccccc2)C(C(=O)OC)=C(C)N1Cc1ccccc1	-16%	19%	0%	i	-8%	1%
O=C(Nc1cccc(-c2csc(-c3ccccc3)n2)c1)c1cccs1	-42%	16µM*	-15%	i	0%	?
Cc1ccc(-n2nc3c([n+]2[O-])CCc2c-3no[n+]2[O-])cc1	-12%	-29%	?	?	?	-6%
O=C(Oc1ccc(Cl)c2cccnc12)N1CCCCC1	4%	21%	28%	?	-3%	1%
COc1ccc(CCNC(=O)CC(=O)N/N=C\c2ccc(OCC(N)=O)cc2)cc1OC	3%	nt	nt	i	nt	-5%
CCc1ccccc1N(C)C(=O)c1cn(CC(C)C)c(=O)c2cc(OC)c(OC)cc12	-29%	7%[9.27 µM]	-39%	?	0%	?
Cc1ccc(Cn2cc(C(=O)c3ccc4c(c3)OCO4)c(=O)c3cc(C)ccc32)cc1	-18%	?	-39%	?	?	-22%
O=C(Nc1nc2cc3c(cc2s1)OCCO3)c1ccco1	-64%	?	8.9µM*	?	-8%	8%
Cc1ccc(C)c(N2CCN(CCCNC(=O)Cn3c(-c4cccs4)cc4ccccc43)CC2)c1	-107%	?	25µM*	?	?	13µM*
N#Cc1c(Nc2ccccc2Cl)s[nH]c1=O	-143%	-15%	-11%	i	-7%	0%
Cn1c(C(=O)NCCc2ccccc2)cc2c(=O)n3ccccc3nc21	1%	12%	nt	nt	-12%	3%
C=CC[C@H](CC(=O)N[C@H](CO)Cc1ccccc1)C(=O)N[C@@H](COC(=O)[C@@H](CC=C)CC(=O)OC(C)(C)C)Cc1c[nH]c2ccccc12	-102%	?	?	nt	?	11µM*
COc1cccc(-c2ccnc(-n3ncc(C(=O)NCC(C)(C)CN(C)C)c3C)n2)c1	nt	nt	nt	i	nt	nt
Cc1ccc(NC(=O)c2ccc(OCc3c(C)noc3C)cc2)c(C)c1	-23%	23µM*	-14%	i	-7%	-2%
COCC(C)N1C(=O)Cc2c1nc(N)c1c(N)nc(N3CCN(c4ccccc4F)CC3)c(C#N)c21 (centres undefined)	7%	12µM*	?	?	-11%	11%
CN(CCOc1ccc(Cl)cc1)C(=O)c1ccccc1SCC(=O)N1CCCC1	-35%	13µM*	nt	nt	-15%	?
COc1ccccc1NC(=O)c1ccc(S(=O)(=O)N2CCC(C)CC2)cc1	-4%	8.2µM*	-12%	i	0%	-25%
COc1cc(C(C)=O)ccc1OCC(=O)Nc1ccc(S(=O)(=O)N2CCCCC2)cc1	0%	nt	nt	?	nt	-1%
CSc1nc2sc3c(c2c(=O)n1-c1ccccc1C)CCCC3	-6%	nt	-11%	i	0%	?
C(=N\Nc1nc2ccccc2s1)/c1ccccn1	6.3µM*	?	?	?	-9%	3.5µM*
O=C(N/N=C/c1ccc([N+](=O)[O-])s1)c1ccncc1	13µM*	?	?	i	-10%	?
CN(c1ncnc2onc(-c3cccc(Cl)c3)c12)C1CCCCC1	-27%	-13%	-12%	i	0%	?
SMILES	HepG2 viability	Nrf2 block	ATXN2 expr inh	ATXN viability	A549 tox	TGFb SMAD3 inh
COc1ccc(N2CC(C(=O)Nc3ccc(S(=O)(=O)Nc4nccs4)cc3)CC2=O)c(OC)c1 (centres undefined)	5%	?	nt	?	-1%	26%
Cc1nc2cc(NC(=O)c3ccc([N+](=O)[O-])s3)ccc2s1	-4%	6.5µM*	-16%	?	-12%	-21%
Cc1cc[n+](CC[n+]2ccc(C)cc2)cc1	-1%	13%	5%	i	-4%	2%
Cc1cc(C(=O)c2ccccc2)cc(C)c1O	8%	16%	-9%	?	1%	3%
CCCCN(C(C)=O)c1ccc2c(c1)C1CC2CCN1C(=O)OCc1ccccc1 (centres undefined)	-27%	23µM*	?	?	-10%	13µM*
Cc1cc2c(c(C)c1Cl)C(c1ccc3c(c1)OCO3)CC(c1ccccc1)O2 (centres undefined)	-1%	19%	nt	nt	9%	?
COc1ccccc1-c1nnc(SC2CCc3ccccc3NC2=O)s1 (centres undefined)	1%	?	11%	i	1%	13µM*
CCN1CCC(N(Cc2cccc(OC)c2)C(=O)Nc2cccc(C(F)(F)F)c2)CC1	7.1µM*	8%	-39%	?	-1%	?
O=C(CSc1nc(O)c(C/C=C/c2ccccc2)c(=O)[nH]1)Nc1cccc(F)c1	1%	13%	7%	i	-1%	-3%
CCc1ccccc1NC(=O)Nc1nnc(N(C)Cc2ccccc2)s1	-13%	4%	nt	nt	5%	13µM*
Oc1ccc(C[C@@H](CN2CCC[C@@H]2CN2C(=S)NC[C@@H]2Cc2ccccc2)N2C[C@H](Cc3ccccc3)N(CCc3ccccc3)C2=S)cc1	-51%	nt	-12%	?	nt	-6%
OC(CN1CCN(c2cccc(Cl)c2)CC1)c1ccccc1 (centres undefined)	-26%	-17%	-3%	i	0%	-25%
CCn1c(Cc2ccc(OC)cc2)nnc1SCC(=O)Nc1nc2ccccc2s1	-1%	-9%	6%	i	-14%	3%
COc1cccc(Nc2nc(C(N)COCc3ccccc3)cs2)n1 (centres undefined)	11µM*	nt	-22%	i	nt	?
Cc1ccc(S(=O)(=O)c2nnn3c2nc(NCCc2ccccc2)c2sccc23)cc1	-12%	21µM*	nt	nt	-1%	51%
COc1ccc(C(O)P(=O)(OCCC(C)C)c2ccc(N(C)C)cc2)cc1 (centres undefined)	-20%	-21%	-12%	i	-2%	-14%
Cc1nc(N2CCN(C)CC2)c2nnn(Cc3ccccc3)c2n1	nt	21%	nt	nt	-6%	nt
